TWEAK-Fn14 inh = inhibitors of TWEAK-Fn14 interaction signaling; TWEAK-stimulated Fn14 reporter cells, luciferase luminescence, 8 h; inhibition, % at 10 µM; 360,000 compounds, 2% hits; in the data active = inhibition above about 50%
PPC-1+TRAIL kill = kills PPC-1 cancer cells in the presence of TRAIL; cell killing (% activity), % at 4 µM or 5 µM; AID 1443; PPC-1 cells + TRAIL, ATPLite viability luminescence; 220,000 compounds, 0.41% hits;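 active = cell killing above 50% in the first pass at 4 µM, then a duplicate retest at 5 µM averaging 50% or more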;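 also: plate controls were cells with TRAIL plus DMSO for no effect and medium-only wells lacking cells for full effect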
Platelet DG rel = platelet dense granule release activity | human platelet-rich plasma, SFLLRN dense granule ATP release, luminescence | inhibition, %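 (compounds screened at 7.5 µM in platelet-rich plasma)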 | 300,000 compounds, 0.22% hits | AID 1663;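 active = mean replicate score, as percent of positive control, at or above 50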
TROY NFkB inh = blocks TROY-dependent signaling in reporter cells; Q293 LMP1-TROYcd NF-kB luciferase reporter, 4 h; inhibition, % at 10 µM; 360,000 compounds, 0.98% hits; AID 1347056;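 active = compounds whose plate-normalised and pattern-corrected inhibition of the luciferase reporter signal at the single screening dose is 50% or more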
TRAIL sens C8 = sensitizes caspase-8 expressing cells to TRAIL; inhibition (viability loss, TRAIL sensitization), % at 10 µM; NB7+C8 cells + TRAIL, ATPlite viability luminescence; 360,000 compounds, 1% hits;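 active = compounds causing at least 50% loss of cell viability in the single-dose screen, relative to plate controls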
HSP90 inh = inhibitors of HSP90 luciferase refolding in rabbit reticulocyte lysate; AID 1789; luciferase refolding luminescence, 3 h; inhibition, % at 5.6 µM; 290,000 compounds, 0.91% hits;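 active = inhibition above the screen-wide mean plus 3 SD, computed separately per campaign, cut at about 16% in these data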;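 also: 0% = DMSO wells and 100% = 60 µM geldanamycin wells; inhibitors lower the luminescence because luciferase stays unfolded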
PPC1 cytotox = PPC-1 cell cytotoxicity. cytotoxicity, % at 5 µM. shares compounds with PPC-1+TRAIL kill. PPC-1 viability, ATPlite luminescence, overnight. 1,200 compounds, 50% hits. AID 1447;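 active = reconfirmed compounds whose average cytotoxicity reaches 50% or more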;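 also: 0% = DMSO-treated cells and 100% = wells holding medium but no cells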
HSP90 inh confirm = confirmation of HSP90 inhibitors | shares compounds with HSP90 inh | rabbit reticulocyte lysate, luciferase refolding luminescence, 3 h | inhibition, % at 5.9 µM | 2,300 compounds, 64% hits | AID 1846; in the data active = inhibition above about 18%;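 also: 0% = vehicle wells and 100% = reference inhibitor wells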
luciferase ctr = counter-screen for HSP90 inhibitors: inhibitors of firefly luciferase; shares compounds with HSP90 inh; purified native firefly luciferase, luminescence; inhibition, % at 5.9 µM; 2,300 compounds, 48% hits; AID 1847;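 active = inhibition above the mean inhibition of all tested sample wells plus 3 SD, cut at about 10% in these data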;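 also: 0% = DMSO with luciferase and 100% = wells lacking luciferase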
Target sequence (P08659 whole entry, looked up): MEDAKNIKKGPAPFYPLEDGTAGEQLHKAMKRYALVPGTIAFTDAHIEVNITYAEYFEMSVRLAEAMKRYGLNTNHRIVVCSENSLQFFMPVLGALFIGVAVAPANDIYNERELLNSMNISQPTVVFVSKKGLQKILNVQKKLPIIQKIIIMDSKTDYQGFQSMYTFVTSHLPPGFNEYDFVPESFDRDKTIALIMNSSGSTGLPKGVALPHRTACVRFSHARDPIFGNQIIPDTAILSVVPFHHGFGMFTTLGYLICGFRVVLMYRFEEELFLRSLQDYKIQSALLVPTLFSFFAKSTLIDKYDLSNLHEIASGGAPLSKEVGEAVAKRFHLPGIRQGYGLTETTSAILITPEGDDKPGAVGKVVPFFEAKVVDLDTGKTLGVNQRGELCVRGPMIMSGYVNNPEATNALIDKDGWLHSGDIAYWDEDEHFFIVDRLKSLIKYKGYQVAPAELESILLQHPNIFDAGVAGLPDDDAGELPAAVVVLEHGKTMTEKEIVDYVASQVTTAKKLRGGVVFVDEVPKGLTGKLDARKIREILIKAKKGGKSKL
* marks the source's active call; other numbers are inactive results; nt = not tested or not shown. Shown are actives, neighbours in structure and some others; about 3.5% of the full set was active somewhere.

SMILES	TWEAK-Fn14 inh	PPC-1+TRAIL kill	Platelet DG rel	TROY NFkB inh	TRAIL sens C8	HSP90 inh	PPC1 cytotox	HSP90 inh confirm	luciferase ctr
O=C(Oc1ccc2ccc(O)cc2c1)C1CCCCC1	3	-3	1	-29	23	-2	nt	nt	nt
Cc1ccc(C#N)c(SCc2nnc(-c3ccc(Cl)cc3)o2)n1	98*	64*	-7	87*	82*	24*	nt	75*	75*
CN(C)S(=O)(=O)c1ccc(-c2ccccc2)cc1	1	-21	-2	-44	-2	1	-19	nt	nt
Cc1ccc(S(=O)(=O)N2CCCCC2)cc1NC(=O)COC(=O)C1(C)CC1(Cl)Cl (stereo not drawn)	13	nt	nt	22	-5	nt	nt	nt	nt
Cc1cc(NCCCn2ccnc2)n2ncc(-c3ccccc3)c2n1	99*	67*	nt	81*	77*	34*	62*	62*	56*
Cc1ccc(-n2nnc(-c3nccs3)n2)cc1	94*	82*	34	66*	87*	76*	82*	85*	81*
Clc1ccc(/C=C/c2nc3ccccc3[nH]2)cc1	81*	87*	78*	16	88*	35*	86*	69*	63*
O=C(C(Cc1ccccc1)n1cccc1)N1CCN(c2cccc(Cl)c2)CC1 (stereo not drawn)	24	8	-1	13	-1	4	nt	nt	nt
Cc1c(C(=O)N2CCN(c3ccc(F)cc3)CC2)sc2nc3n(c(=O)c12)CCC3	-16	nt	6	12	-17	-5	nt	nt	nt
Cc1ccc(/C=N/NC(=O)c2n[nH]c3c2CCCC3)cc1	-9	4	-13	-18	17	-1	nt	nt	nt
Clc1ccc(/C=C/c2nc3ccccc3[nH]2)c(Cl)c1	64*	94*	60*	48	87*	44*	95*	77*	72*
C=CCN(CC=C)S(=O)(=O)c1ccc(NC(=O)COc2ccccc2OC)cc1	12	8	nt	-3	-9	-1	2	nt	nt
COc1ccccc1CN(C)C(=O)c1cc(C)nc2ccccc12	8	nt	1	13	-7	-4	nt	nt	nt
CC1CCCN(C(=O)C2CC(=O)N(c3ccc(Cl)cc3)C2)C1 (stereo not drawn)	-5	nt	2	12	-16	-5	nt	nt	nt
O=C(COC(=O)CCc1ccccc1)NNC(=O)c1ccccc1	0	nt	nt	-4	-8	nt	nt	nt	nt
Cn1cnc([N+](=O)[O-])c1Oc1ccccc1	15	25	2	3	-2	-2	nt	nt	nt
c1ccc(-c2nc3cc4ccccc4cc3[nH]2)nc1	6	89*	48	-37	86*	26*	90*	72*	66*
COc1cc(/C=N/Nc2nncn2/N=C/c2ccc(O)c(OC)c2)ccc1O	-20	83*	56*	-45	75*	12	83*	nt	nt
COC(=O)c1ccc(NC(=O)CN2CCN(CC#N)CC2)cc1	-3	nt	-3	-2	8	-1	nt	nt	nt
c1ccc(-n2ncc3c(N4CCCCC4)ncnc32)cc1	95*	80*	-14	71*	86*	56*	79*	80*	74*
C=CCN(CC=C)C(=S)NC(=O)/C=C/c1ccccc1	11	7	-8	1	-8	4	nt	nt	nt
c1ccc2nc(-c3ccc(N4CCOCC4)cc3)ccc2c1	90*	73*	57*	53*	73*	27*	77*	80*	71*
Cc1ccc(S(=O)(=O)N2C3CCCCC3O[C@H]2CC(=O)OCc2ccccc2)cc1 (stereo partly drawn)	nt	nt	nt	nt	-8	nt	nt	nt	nt
O=C(/C=C/Nc1ccccc1Br)c1ccccn1	104*	92*	54*	84*	93*	87*	93*	98*	94*
Cc1cc(C(=O)Nc2ccc(Cl)cc2)c(C)n1-c1ccccc1	103*	83*	19	89*	83*	81*	79*	81*	80*
SMILES	TWEAK-Fn14 inh	PPC-1+TRAIL kill	Platelet DG rel	TROY NFkB inh	TRAIL sens C8	HSP90 inh	PPC1 cytotox	HSP90 inh confirm	luciferase ctr
Cc1cccc(/C=C2\CCC(=C3SCCCS3)C2=O)c1	75*	78*	2	nt	82*	14	80*	nt	nt
COc1ccc(CNc2nc3nc(C)cc(C)n3n2)cc1OC	10	2	-7	-6	-7	1	nt	nt	nt
CCOC(=O)C1C(=O)NCC2CCCC21 (stereo not drawn)	4	6	6	12	7	-3	4	nt	nt
CC(C)c1ccc(/C=N/NC(=O)c2ccccn2)cc1	77*	69*	35	46	81*	28*	66*	69*	63*
COc1cc(OC)cc(-c2cc3nc(C)c(CCC(=O)NC(C)CCc4ccco4)c(C)n3n2)c1 (stereo not drawn)	8	-15	4	1	-7	-1	nt	nt	nt
O=C(Nc1ccc2c(c1)OCCO2)c1ccccn1	79*	43	45	57*	75*	25*	53*	67*	53*
O=C(NCC1CCCO1)c1ccc2c(=O)n(CC3CCCO3)c(SCC(=O)N3CCCC3)nc2c1 (stereo not drawn)	12	35	7	4	-3	-1	nt	nt	nt
COC(=O)c1c(NC(=O)Cc2ccccc2)sc2c1CCN(C(C)C)C2	-5	nt	-4	0	11	2	nt	nt	nt
CSc1nc(C)cc(SCC(=O)Nc2ccccc2)n1	-18	-8	11	12	-2	4	-14	nt	nt
O=C(/C=C\Nc1ccccn1)c1ccccc1	76*	55*	24	1	56*	39*	54*	74*	70*
COc1ccc(/C=N/OCC(=O)Nc2cc(C)on2)cc1OC	-3	-7	-7	-14	-3	-2	nt	nt	nt
O=C1[C@H]2[C@H](C=CC[C@H]2C(=O)N2CCOCC2)CCN1Cc1ccccc1	3	nt	-2	18	-9	nt	nt	nt	nt
N/C(=N\OC(=O)c1ccc2ccccc2c1)c1ccccn1	96*	53*	66*	86*	71*	66*	59*	59*	79*
Cc1cc(C(=O)COC(=O)c2ccccc2Br)c(C)n1CC1CCCO1 (stereo not drawn)	92*	80*	13	71*	77*	85*	76*	84*	84*
Cc1ccc(C(=O)CN2C(=O)c3ccccc3S2(=O)=O)cc1	99*	45	3	83*	29	24*	46	57*	-9
O=C(N/N=C/c1ccc2c(c1)OCO2)c1ccccn1	76*	58*	20	39	73*	28*	60*	57*	36*

Compound activity from PubChem.
